Screening data from PubChem.
sEH activator = soluble epoxide hydrolase (human) activation; activation, % at 2 µM; actives 0.04% (n = 91,000); purified human sEH enzymatic activity, activator screen; P34913; in the data active means activation above about 37%
Target sequence (P34913 whole entry, looked up): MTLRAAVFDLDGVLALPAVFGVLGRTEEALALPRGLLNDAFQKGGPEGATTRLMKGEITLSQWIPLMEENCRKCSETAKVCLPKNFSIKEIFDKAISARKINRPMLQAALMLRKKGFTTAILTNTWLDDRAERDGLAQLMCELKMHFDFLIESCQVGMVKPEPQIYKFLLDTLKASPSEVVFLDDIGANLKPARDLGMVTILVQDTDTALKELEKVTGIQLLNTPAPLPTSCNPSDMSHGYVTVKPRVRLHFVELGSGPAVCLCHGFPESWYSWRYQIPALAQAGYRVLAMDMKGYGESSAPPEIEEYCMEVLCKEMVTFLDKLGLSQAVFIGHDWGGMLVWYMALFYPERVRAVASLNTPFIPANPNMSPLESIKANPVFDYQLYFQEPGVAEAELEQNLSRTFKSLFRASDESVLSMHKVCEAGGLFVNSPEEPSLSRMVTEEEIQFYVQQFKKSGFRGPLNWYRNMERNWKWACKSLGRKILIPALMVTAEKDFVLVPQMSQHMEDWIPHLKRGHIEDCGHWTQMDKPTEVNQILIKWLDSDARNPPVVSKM
sEH inh = soluble epoxide hydrolase (human) inhibition | inhibition, % at 2 µM | AID 707 | actives 0.34% (n = 91,000) | recombinant human sEH enzymatic activity assay; in the data active means inhibition above about 80%
MRP resist rev = MRP-mediated drug resistance reversal; H69AR cells + 2 uM doxorubicin, CellTiter-Glo, 72 h; differential viability (reversal), % at 10 µM; actives 0.04% (n = 85,000);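 active means viability drop by adding the cancer drug above about 55%, with treated viability meeting a 40% cutoff, limit read from the data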;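 further: viability without doxorubicin minus viability with 2 µM doxorubicin for each compound; larger differential means the compound sensitizes cells more to doxorubicin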
Candida biofilm = kills Candida albicans biofilms. C. albicans biofilm + clotrimazole, Alamar Blue. inhibition, % at 6 µM. AID 834. actives 0.14% (n = 85,000);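 active means inhibition above 20%; inactive means inhibition below 20%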;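 further: preformed 24 hr biofilms exposed to compound for 48 hr; 0% = biofilm without compound and 100% = blank killed by clotrimazole plus chlorhexidine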
MRP1 act = MRP-1 activation | H69AR cells + doxorubicin, viability rescue, CellTiter-Glo | viability increase, % at 10 µM | actives 0.61% (n = 140,000) | AID 799;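 active means viability gain under doxorubicin at or above a set limit, the compound median plus 3 SD, cut at about 4.7% in these data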;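 further: MRP-1 overexpressing cells given doxorubicin 25 µM after compound pretreatment; 18-22 h compound pretreatment then 72 h with doxorubicin before readout; 0% = doxorubicin-only wells and 100% = vehicle-treated cells without doxorubicin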
Active calls of the source: *; nt = no result shown. Sampled rows, rich in hits. Any-hit rate of the full collection: about 0.87%.

SMILES	sEH activator	sEH inh	MRP resist rev	Candida biofilm	MRP1 act
Cc1ccc(N2C(=O)CC2(C#N)c2ccc(OCc3ccccc3)cc2)cc1 (stereo not given)	-3	6	nt	nt	-3
COc1cccc(-c2csc(NC(=O)Oc3ccccc3)n2)c1	2	0	nt	nt	7.5*
COC(=O)N/N=C/c1ccc(-c2cccc(Cl)c2)o1	nt	nt	nt	nt	4.8*
COC(=O)C1=C(CSc2nc3ccccc3s2)NC(=O)NC1c1ccc(F)cc1 (stereo not given)	nt	nt	nt	nt	-1
CCN1CCN(c2cc3c(cc2F)c(=O)c(C(=O)O)cn3C2CC2)CC1	nt	nt	5	24*	0
CCCCCCC1CC(CCc2nc(=S)[nH][nH]2)C(=O)O1 (stereo not given)	nt	nt	nt	nt	-3
CN(C)c1oc(-c2ccc(OCc3ccccc3)cc2)nc1C#N	-1	4	2	1	4.7*
O=C(Nc1ccc2c(c1)nc1n2CCN(C2CCCCC2)C1)c1ccco1	nt	nt	8	10	nt
COc1ccc(OC)c(NC(=O)CSc2nnc(CNC(=O)COc3ccc(Cl)cc3)o2)c1	5	-1	13	-4	5.6*
CCOc1ccc(Cn2nnc(C(=O)NCCc3ccccc3)c2N)cc1	nt	nt	0	6	7.8*
CO[C@H]1C=CO[C@@]2(C)Oc3c(C)c(O)c4c(O)c(c(C=NN5CCN(C)CC5)c(O)c4c3C2=O)NC(=O)C(C)=CC=C[C@H](C)[C@H](O)[C@@H](C)[C@@H](O)[C@@H](C)[C@H](OC(C)=O)[C@@H]1C	nt	nt	11	30*	-2
Cc1nnc(SCC(=O)Nc2ccc(N3CCOCC3)cc2)n1-c1ccccc1	0	0	1	6	-3
COc1cccc(NC(=O)c2oc3ccccc3c2NC(=O)c2ccc3c(c2)OCO3)c1	nt	nt	-7	8	5.0*
Cc1ccc(C(=O)COc2ccccc2-c2ccccc2)cc1C	nt	nt	nt	nt	5.0*
CSc1ncccc1C(=O)Nc1nc2ccc(Oc3ccccc3)cc2s1	nt	nt	nt	nt	4.8*
O=C1C(Cc2ccc(Br)cc2)SC(=Nc2ccccc2)N1c1ccccc1 (stereo not given)	nt	nt	nt	nt	-1
Cc1ccccc1OCCCC(=O)Nc1ccc(Br)cc1	-93	93*	nt	nt	-1
O=C1CSC(=NC(=O)c2ccccc2)N1	-5	6	-12	-6	6.2*
Cn1nnnc1SCC(=O)Nc1nc(-c2ccccc2)c(-c2ccccc2)o1	-20	22	60*	-5	-4
[N-]=[N+]=CC(=O)CC(c1ccccc1)N1C(=O)c2ccccc2C1=O (stereo not given)	2	2	-13	7	1
Nc1nonc1-c1noc(COc2ccccc2Cl)n1	11	-11	4	11	0
Cc1nc2c(Br)cc(Br)cc2cc1O	5	-7	3	-7	-1
C=CCc1c(C)nc(-c2ccccc2)nc1N/N=C(\C)c1ccc(N)cc1	nt	nt	nt	nt	5.7*
CCOc1ccc(/C=N/NC(=O)c2c(C)n(C)c3ccc(OC)cc23)cc1	nt	nt	nt	nt	-2
CCOC(=O)c1ccc(N2C(=O)c3n[nH]c(C)c3C2c2ccc(OC)cc2)cc1 (stereo not given)	15	-17	12	6	0
SMILES	sEH activator	sEH inh	MRP resist rev	Candida biofilm	MRP1 act
Cc1ccc(-c2cn3cccnc3n2)cc1NC(=O)c1cccs1	nt	nt	nt	nt	2
Cc1cc([N+](=O)[O-])nn1CCCC(=O)N1CCN(c2ccccc2)CC1	nt	nt	nt	nt	-2
CCOc1ccc(NC(=O)Nc2cc(-c3ccccc3)sc2C(=O)OC)cc1	nt	nt	nt	nt	6.1*
Cc1ccc2cc(C)c3nnc(SCC(=O)Nc4nc5c(s4)CCCC5)n3c2c1C	-2	4	nt	nt	-1
Cc1cc(C)c2[nH]c(=O)c(CN(CC3CCCO3)S(=O)(=O)c3ccc4c(c3)OCCO4)cc2c1 (stereo not given)	0	0	-4	8	1
NNC(=O)c1cnn(Cc2ccccc2)c1N	-86	87*	9	5	-1
NC(=S)N/N=C/c1ccc(-c2cc(Cl)cc(Cl)c2)o1	6	-5	-20	4	-1
COc1cc(C(=O)NC(=S)Nc2ccc(N3CCCC3)cc2)cc(OC)c1OC	nt	nt	nt	nt	-3
C=CCc1c(C)nc(-c2ccccc2)nc1Nc1ccccc1O	nt	nt	nt	nt	-2
O=C(NCCC(c1ccccc1)c1ccccc1)c1ccc(Br)o1	-97	97*	4	6	-2
CC(Oc1ccc(Cl)cc1Cl)C(=O)NC1CCSC1=O (stereo not given)	10	-13	-9	3	12*
COc1ccc(C(=O)Nc2ccc(Cl)c(S(=O)(=O)Nc3ccccc3OC)c2)cc1	nt	nt	nt	nt	9.2*
CCOC(=O)c1cnn(-c2ccccn2)c1N	-7	6	0	9	7.5*
O=c1c2c3c(sc2n2cnnc2n1Cc1ccccc1)CN(Cc1ccccc1)CC3	-3	2	64*	7	nt
COc1cccc(C(=O)NCC(=O)OCC(=O)Nc2cc(OC)c([N+](=O)[O-])cc2C)c1	nt	nt	nt	nt	-2
O=C1C=CC(O)(c2cc(=O)c3c(O)cc(O)cc3o2)C=C1	nt	nt	nt	nt	-4
CC(Cc1cccs1)NC(=O)Nc1ccccc1 (stereo not given)	-58	58	-5	5	-1
CCOC(=O)N1CCN(C(=O)CSc2nc3c(c(=O)n2-c2ccccc2OC)SCC3)CC1	-9	8	57*	6	-4
CN(CC(=O)Nc1ccc(C(N)=O)cc1)CC(=O)Nc1ccccc1Cl	nt	nt	nt	nt	-3
O=C(COc1cccnc1[N+](=O)[O-])Nc1ccc2c(c1)OC(F)(F)O2	nt	nt	nt	nt	5.5*
O=C(COc1ccc(-n2cnnn2)cc1)NC1CCCCC1	nt	nt	15	4	-2
COc1cccc(C2C(C(=O)c3sc(C)nc3C)=C(O)C(=O)N2CCN2CCOCC2)c1OC (stereo not given)	2	0	-11	-1	0
Cc1nc2cc(-c3ccc(Cl)cc3)nn2c(C)c1CCC(=O)NC(C)c1ccc2c(c1)OCCO2 (stereo not given)	nt	nt	nt	nt	5.5*
CN1C(=O)C(c2nnc(Nc3cccc4ccccc34)s2)C2CC1(C)Oc1ccccc12 (stereo not given)	nt	nt	nt	nt	2
CCc1nnc(NC(=O)C2CCCN2S(=O)(=O)c2ccc(C)cc2)s1 (stereo not given)	0	-2	-12	1	6.8*
SMILES	sEH activator	sEH inh	MRP resist rev	Candida biofilm	MRP1 act
CCCCN(C(=O)Cc1cccs1)c1nnc(-c2cccnc2)s1	-8	10	22	5	5.8*
CCCCCCC(=O)NNC(=O)CC(=O)Nc1ccccc1C(=O)O	nt	nt	nt	nt	0
CC(C)CCOc1ncnc2c1sc1nc3c(cc12)CSC(C)(C)C3	4	1	-5	nt	6.3*
CCN1CCN(C(=O)c2ccc(CN(c3ccccc3)S(=O)(=O)c3ccccc3)cc2)CC1	nt	nt	nt	nt	-3
COc1ccc(CNc2nc3c(c(=O)n(Cc4ccc(Br)cc4)c(=O)n3C)n2C)cc1	13	-13	0	9	5.2*
CCC(Oc1ccccc1)C(=O)Nc1nnc(C)s1 (stereo not given)	3	1	10	8	4
CCC(=O)c1ccc(N2CCOCC2)c(F)c1	7	-2	-5	4	7.7*
Cc1cccc(NC(=S)NC2CC3CCCC(C2)N3Cc2cccs2)c1 (stereo not given)	-33	35	nt	nt	-6
CC(C)=CCCC(C)NC(=O)NC1CCCCC1 (stereo not given)	-90	91*	-1	6	0
Cc1onc(-c2ccccc2Cl)c1C(=O)OCC(=O)Nc1ccc2c(c1)OCO2	nt	nt	11	25*	5.7*
CCN(CC)S(=O)(=O)c1cccc(NC(=O)CN2C(=O)c3ccc([N+](=O)[O-])cc3C2=O)c1	nt	nt	nt	nt	-1
CC(C(=O)O)c1ccc(N2Cc3ccccc3C2=O)cc1 (stereo not given)	nt	nt	nt	nt	-1
